# NPC1 promoter act: NPC1 promoter activation | actives 2.4% (n = 320,000) | Potency, µM (doses to about 9.22 µM), without a hit: top-dose activation, most hits filed as activators | Huh7 NPC1 promoter luciferase reporter, 24 h; also: % of control where 0% means no effect; nearly all actives have a fitted effect of over 60% in size
#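 Quantitative HTS used a cell-based reporter: Huh7 cells stably bearing the NPC1 promoter upstream of luciferase were treated with compounds for 24 h, and promoter activation was read as luminescence.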
# Rab9 promoter act: activates the Rab9 promoter. Huh7 Rab9 promoter-luciferase reporter, luminescence, 24 h. Potency, µM (top dose mostly 9.22 µM), for inactives: at the top dose activation, negative = inhibition, hits mostly activators. actives 2.8% (n = 320,000). AID 485297; also: % of control where 0% means no effect; nearly all actives have a fitted effect of over 60% in size
#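 Rab9 promoter-driven luciferase in stably transfected Huh7 cells; 1500 cells/well rested 2 h, exposed to compound in DMSO for 24 h at 37 °C, 5% CO2. Luminescence read 10 min after adding luciferase reagent at ambient temperature.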
# ELG1 repair inh: ELG1-dependent DNA repair inhibition; Potency, µM (doses to about 46.1 µM), without a hit: at the highest dose activity change, negative = inhibition, hits mostly inhibitors; actives 2.3% (n = 330,000); HEK293T ELG1-luciferase reporter, luminescence, 16 h; DNA damage induced by 5-fluorouridine; also: % is scaled to controls: 0 for no effect and ±100 for the full control effect; nearly all actives have a fitted effect of over 55% in size
#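 Quantitative HTS, concentration-response format. 2,000 cells/well co-treated with 5-fluorouridine and compound, 16 hr in 5% CO2 at 37 °C; ONE-Glo luminescence read after 30 min.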
# SMN2 splice up: enhancers of SMN2 splice variant expression; Potency, µM (titrated, usually from 46.1 µM), for inactives: at the highest dose activity change, positive = activation, most hits filed as activators; HEK293 SMN2-luciferase splicing reporter, luminescence, 30-36 h; actives 2.8% (n = 210,000); also: % of control where 0% means no effect; nearly all actives have a fitted effect of over 55% in size
#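 qHTS luciferase splicing reporter: luminescence rises when SMN2 exon 7 is included in transfected HEK293 cells. Compound exposure lasted 30-36 h at 37C, with 4.5 mM final sodium butyrate as control, followed by a ONE-Glo read.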
# ELG1 genotoxic: inducers of genotoxicity in HEK293T ELG1-luciferase cells | HEK293T ELG1-luciferase reporter, luminescence, 16 h | Potency, µM (doses to about 46 µM), inactives show at the highest dose activity change, positive = activation, hits mostly activators | actives 1.3% (n = 330,000) | AID 504466; also: % of control where 0% means no effect; nearly all actives have a fitted effect of over 60% in size
#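 Reporter readout depends on ELG1 protein level, which increases with genetic stress. After 16 hr compound exposure at 37 °C, luciferase activity was quantified using ONE-Glo.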
# FLuc modulator: inhibits or activates purified firefly luciferase, miR-21 counter-screen. Potency, µM (highest dose often 57.5 µM), without a hit: at the highest dose activity change, negative = inhibition, most hits filed as inhibitors. P08659. AID 588342. actives 6.9% (n = 360,000). purified FLuc, Km substrates, luminescence inhibition;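 also: plate controls were vehicle for no effect and reference inhibitor for full effect; nearly all actives have a fitted effect of over 55% in size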
# Target sequence (P08659 whole entry, looked up): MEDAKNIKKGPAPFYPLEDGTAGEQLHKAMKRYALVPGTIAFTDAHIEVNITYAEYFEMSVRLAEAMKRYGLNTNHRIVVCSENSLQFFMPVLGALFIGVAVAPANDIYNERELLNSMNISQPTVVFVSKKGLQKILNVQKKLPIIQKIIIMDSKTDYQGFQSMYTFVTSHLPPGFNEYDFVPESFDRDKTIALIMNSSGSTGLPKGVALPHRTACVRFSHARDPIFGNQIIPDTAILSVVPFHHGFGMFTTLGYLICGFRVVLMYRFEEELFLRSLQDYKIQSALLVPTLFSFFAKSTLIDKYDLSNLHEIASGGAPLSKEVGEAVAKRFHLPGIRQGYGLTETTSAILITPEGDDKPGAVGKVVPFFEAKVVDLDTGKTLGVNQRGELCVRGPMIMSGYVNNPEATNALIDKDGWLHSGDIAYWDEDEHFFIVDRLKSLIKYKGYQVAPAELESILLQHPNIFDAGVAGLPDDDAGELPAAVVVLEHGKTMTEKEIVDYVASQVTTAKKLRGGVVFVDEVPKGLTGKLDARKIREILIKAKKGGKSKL
#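 Purified P. pyralis luciferase, 10 nM final, with Km-level 10 uM D-luciferin and 10 uM ATP in 50 mM Tris acetate pH 7.5, 10 mM Mg acetate, 0.01% Tween-20, 0.05% BSA; 6-point qHTS titration about 60 µM downward; luminescence read.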
# Numbers without * were called inactive; ? = inconclusive; . = not tested or not shown; ! = not confirmed by another sample; [ ] = dose if it differs, or a comment. Rows were chosen to be rich in hits. Some 9.4% of all compounds tested hit in one or more screens of this group. Calls follow the shape of the dose curve; as a rule, active = well fitted curve in the direction sought with a large enough effect; inconclusive = small, poorly fitted or top-dose-only effect, or another doubt; inactive = no such curve, though single readings can be large; an effect the other way counts as inactive or inconclusive. Potency is read from the fitted curve at half-maximal effect.
SMILES,NPC1 promoter act,Rab9 promoter act,ELG1 repair inh,SMN2 splice up,ELG1 genotoxic,FLuc modulator
Cc1ccc(C2=NN=C(NC(=O)CSc3nncn3C)SC2)cc1,2.24µM*,1.41µM*,?,8.91µM*,?,2.39µM*
Cc1ccccc1Cn1cc(S(=O)(=O)c2ccc(F)cc2)c(=O)c2cc3c(cc21)OCO3,.,.,.,-2.1%,.,-1.8%
CCc1ccc(NC(=O)Cn2c(=O)n(Cc3nc(C)no3)c(=O)c3cc4c(cc32)OCO4)cc1,.,.,.,.,.,7.4%
COc1ccc2oc(C(=O)NC3CCCCC3)c(C)c2c1,3.16µM*,3.16µM*,?,.,3.66µM*,5.36µM*
COc1cc(OC)c(NC(=O)C(CC(C)C)N2Cc3ccccc3C2=O)cc1Cl (stereo not drawn),.,.,.,.,.,-6.2%
CC(C)c1ccc(Nc2ncnc3c2c(-c2ccccc2)cn3-c2ccccc2)cc1,.,.,.,.,.,0.1%
Cc1cccc(NC(=O)c2sc3nc(N)c(C#N)cc3c2N)c1,2.82µM*,2.51µM*,?,15.8µM*,?,9.53µM*
CCOC(=O)c1ccc(N/C=C/C(=O)C(C)(C)C)cc1,3.55µM*,3.55µM*,?,?,?,3.01µM*
O=C(O)c1cc(-c2cccc3ccccc23)nc2ccccc12,1.3%,-2.4%,-9.1%,.,-6.9%,26.9µM*
Cc1ccc(NC(=O)CSc2nnc(-c3ccccc3C)o2)cc1C,-1.1%,17.6%,?,-4.5%,0.5%,1.4%
CC(C)(CC(=O)O)CC(=O)N1CCN(c2nc3ccc(Cl)cc3s2)CC1,-1.6%,-1.4%,5.1%,.,5.2%,-16.9%
Clc1cccc(N/N=C/c2ccc(N3CCOCC3)cc2)c1,?,?,?,?,15.4%,13.5µM*
NC(=O)C1CCN(c2ncnc3c2c(-c2ccccc2)cn3-c2ccccc2)CC1,-2.8%,-1.9%,16.4µM*,1.2%,-20.5%,-2.0%
CC(=O)c1cccc(NC(=O)c2sc3nc4c(cc3c2N)CCCC4)c1,.,.,.,16.9%,.,0.536µM*
Cc1c(NC(=O)c2cccc(-c3cc4ccccc4oc3=O)c2)cccc1-c1nc2ncccc2o1,15.9%,14.4%,13µM*,-12.3%,-6.2%,?
CC(=O)c1cnc2c(-c3ccc(Cl)cc3)c(C)nn2c1C,0.0%,2.1%,2.5%,-10.9%,8.4%,-4.4%
Cc1ccc(NC(=O)Nc2nnc(-c3ccccc3)o2)cc1,24.0%,?,?,25.3%,25.0%,?
CC(=O)Cc1nsc(NC(=O)c2ccc(-c3ccc(Cl)cc3Cl)o2)n1,2.6%,2.8%,10.0%,-2.0%,-3.0%,6.75µM*
O=C(Nc1ccccn1)c1ccc(S(=O)(=O)N2CCCC2)cc1,15.3%,20.4%,?,.,12.6%,?
CCc1ccc(-n2c(C)cc(/C=N/NC(=O)OC)c2C)cc1,0.7%,2.1%,24.4%,2.9%[1.84 µM],13.5%,19µM*
CC(=O)Nc1ccc(NC(=O)c2cccc(-c3cc4ccccc4oc3=O)c2)cc1,?,3.16µM*,?,10µM*,10.0%,?
N#Cc1ccc(/C=C/C(=O)c2ccco2)cc1,1.5%,0.1%,?,16.0%,-18.8%,?
Cc1ccccc1NC(=O)c1nnn(-c2ccc3c(c2)OCCO3)c1N,1.26µM*,0.891µM*,?,.,4.9%,6.01µM*
O=C(NCc1ccccc1)c1c[nH]c2ccc(S(=O)(=O)Nc3ccc4c(c3)OCCO4)cc2c1=O,6.0%,-7.1%,-28.0%,-11.3%,1.1%,1.4%
CCOC(=O)c1c(CN2CCOCC2)n(-c2ccccc2)c2cc(Br)c(OC)cc12,-4.0%,-3.4%,?,-26.3%,-11.8%,0.7%
SMILES,NPC1 promoter act,Rab9 promoter act,ELG1 repair inh,SMN2 splice up,ELG1 genotoxic,FLuc modulator
Nc1ccc(/C=C/C(=O)c2ccco2)cc1,13.6%,?,?,14.4%,?,6.01µM*
Cc1ccc(C(=O)c2oc3ccccc3c2NC(=O)Cc2ccccc2)cc1,.,.,.,-1.9%,.,-0.6%
COc1ccc(-c2cn3cccnc3n2)cc1Br,11.8%,11.6%,?,?,?,19µM*
COc1ccc(Cl)cc1NC(=O)N1CCN(S(=O)(=O)c2ccc3c(ccn3C)c2)CC1,.,.,.,.,.,-3.4%
COc1ccc(-n2cc(-c3ccccc3)c3c(N4CCOCC4)ncnc32)cc1,1.2%,0.7%,?,-29.3%,-15.8%,?
CCOc1ccccc1-c1noc(CSc2nnc(-c3ccccc3)n2-c2ccc(F)cc2)n1,.,.,.,-0.3%,.,0.1%
COc1ccc(/C(C)=N/Nc2ccc(C(=O)O)cc2)c(OC)c1,?,1.78µM*,?,15.8µM*,?,7.57µM*
Clc1ccc2nc(-c3ccc(Cl)nc3)[nH]c2c1,2.24µM*,17.1%[1.84 µM],?,.,?,12µM*
Cc1ccc(-c2cc(C(=O)OCC(=O)NC3CC3)c3ccccc3n2)cc1,-1.9%,5.3%,-1.3%,.,0.1%,.
O=c1[nH]c(=S)[nH]c2sc3c(c12)CCCCCC3,1.5%,-1.6%,-5.8%,.,1.2%,-16.6%
Cc1ccc(Sc2c(C)nn(C(=O)COc3ccc(F)cc3)c2C)cc1,.,.,.,5.4%,.,-6.5%
O=S(=O)(O)C(c1ccccc1)[C@@H](O)c1ccccc1 (stereo partly drawn),.,.,.,-14.0%[9.22 µM],.,.
Cc1cc(C)n(-c2ccc(C(=O)Nc3ccc4c(c3)OCO4)cc2)n1,?,?,2.1%,?,?,13.5µM*
CC[C@@H]1C=C(C)C[C@H](C)C[C@H](OC)[C@H]2O[C@@](O)(C(=O)C(=O)N3CCCC[C@H]3C(=O)O[C@H](/C(C)=C/[C@@H]3CC[C@@H](O)[C@H](OC)C3)[C@H](C)[C@@H](O)CC1=O)[C@H](C)C[C@@H]2OC,-1.7%,2.6%,8.2µM*,0.9%,-3.2%,10.6%
COc1ccc(N/C(C)=C/C(=S)Nc2ccccc2)cc1,2.2%,2.3%,28.1%,11.5%,12.2%,10.7µM*
CSc1ccc(/C=N/NC(=O)c2sccc2C)cc1,0.562µM*,0.631µM*,?,2.51µM*,1.84µM*,0.426µM*
NC(=O)C1CCN(C(=S)c2ccc(-c3ccc(Br)cc3)o2)CC1,?,?,?,8.91µM*,10.3µM*!,?
C[C@@H]1CN([C@H](C)CO)C(=O)c2cc(NC(=O)Nc3ccc(C(F)(F)F)cc3)ccc2O[C@H]1CN(C)S(=O)(=O)c1ccc(Cl)cc1,.,.,?,.,-7.5%,.
COc1cc(/C=N/Nc2ccc(C(F)(F)F)cn2)ccc1O,0.9%,11.0%,?,24.8%,15.8%,?
COc1ccc2c(c1OC)C(=O)N1c3ccccc3C(=O)N(c3ccccc3F)C21 (stereo not drawn),-0.4%,-6.9%,?,-18.1%,-18.8%,0.9%
O=C(NCCc1ccccc1)c1sc2ncccc2c1-n1cccc1,.,.,.,.,.,-14.6%

# Compound activity deposited in PubChem BioAssay by National Center for Advancing Translational Sciences (NCATS).
